HP1b chromo inh: inhibitors of HP1-beta chromodomain binding to methylated histone tails; 390,000 tested, 0.56% active; AID 540317; AlphaScreen HP1-beta / biotin-H3K9me3 peptide binding; P83916; Potency, µM (highest dose often 114 µM), for the others: at the top dose activity change, negative = inhibition, most hits filed as inhibitors; further: nearly all actives have a fitted effect of over 70% in size
Target sequence (P83916 whole entry, looked up): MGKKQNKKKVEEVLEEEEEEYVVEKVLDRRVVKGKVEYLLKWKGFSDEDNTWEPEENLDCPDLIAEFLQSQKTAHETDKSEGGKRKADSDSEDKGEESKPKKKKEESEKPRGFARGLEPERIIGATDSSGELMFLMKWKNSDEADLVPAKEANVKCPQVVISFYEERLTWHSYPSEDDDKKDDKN
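Compound inhibition of the preformed complex between 50 nM HP1-beta and 50 nM biotinylated H3K9me3 peptide was read by AlphaScreen. Buffer was PBS pH 7.4 with 0.01% Tween-20. Incubations ran 30 min at room temperature, with 10 ug/mL donor/acceptor beads.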
G9a inh: inhibitors of human histone lysine methyltransferase G9a | 350,000 tested, 8.8% active | Q96KQ7 | Potency, µM (highest dose often 102 µM), inactives show at the highest dose activity, negative = inhibition, usual class: inhibitors | G9a H3K9 monomethylation, AlphaScreen, 2 h; further: on the % scale 0 is the no-effect control and ±100 the full control effect; nearly all actives have a fitted effect of over 75% in size
Target sequence (Q96KQ7 913-1193 limits assumed): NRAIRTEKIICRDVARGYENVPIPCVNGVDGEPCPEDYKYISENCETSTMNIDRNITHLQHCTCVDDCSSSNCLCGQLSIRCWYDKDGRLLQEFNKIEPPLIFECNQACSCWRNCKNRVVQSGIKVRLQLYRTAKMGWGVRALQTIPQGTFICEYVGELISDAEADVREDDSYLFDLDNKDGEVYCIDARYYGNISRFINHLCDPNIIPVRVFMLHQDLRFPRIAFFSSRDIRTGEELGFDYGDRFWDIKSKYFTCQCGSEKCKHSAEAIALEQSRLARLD
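AlphaScreen detection with an anti-monomethyl H3K9 antibody quantified product after a 2 h room-temperature reaction containing 500 nM biotinylated H3K9 peptide, 20 µM SAM and 20 nM enzyme, which had been preincubated 15 min with compound.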
JMJD2A Tudor: inhibitors of human JMJD2A Tudor domain | O75164 | AlphaScreen JMJD2A-Tudor / H3K4me3 peptide binding | Potency, µM (series often up to 114 µM), inactives show at the highest dose activity change, negative = inhibition, most hits filed as inhibitors | 390,000 tested, 4.4% active | AID 504339; further: on the % scale 0 is the no-effect control and ±100 the full control effect; nearly all actives have a fitted effect of over 50% in size
BAZ2B block: inhibitors of human BAZ2B bromodomain; Potency, µM (highest dose often 114 µM), for inactives: top-dose activity change, negative = inhibition, usual class: inhibitors; AID 504333; AlphaScreen BAZ2B-H3K14Ac peptide displacement; Q9UIF8; 360,000 tested, 4.4% active; further: on the % scale 0 is the no-effect control and ±100 the full control effect; nearly all actives have a fitted effect of over 60% in size
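BAZ2B 50 nM plus b-H3(5-23)K14Ac 50 nM, PBS pH 7.4/0.01% Tween-20, 30 min RT; compound added (max 110 uM), 30 min RT; streptavidin donor/Ni-chelate acceptor beads 10 ug/mL final, 20 min dark; AlphaScreen read.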
12-LOX inh: blocks human arachidonate 12S-lipoxygenase; P18054; purified 12hLO, xylenol orange hydroperoxide absorbance; Potency, µM (top dose mostly 108 µM), without a hit: at the highest dose activity change, negative = inhibition, hits mostly inhibitors; 580,000 tested, 1.1% active; further: on the % scale 0 is the no-effect control and ±100 the full control effect
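Purified human 12hLO (150 nM final) in 25 mM Hepes, 0.01% Triton X-100, pH 7.0 was preincubated 15 min at room temperature with compound. Then 40 uM arachidonic acid was added, 30 min. Hydroperoxide was read by Fe-XO absorbance ratio 573/405 nm.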
Sfp inh: Sfp phosphopantetheinyl transferase inhibition; Biochemical Sfp PPTase activity, qHTS; Potency, µM, without a hit: largest response in the series, negative = inhibition, usual class: inhibitors; 310,000 tested, 3.5% active;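 further: the enzyme is Sfp with the accession as filed and its product quenches rhodamine fluorescence; 0% = enzyme reaction without inhibitor and -100% = no enzyme wells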
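Sfp 15 nM + cpd, 15 min RT; start w/ rhodamine-CoA 5 uM, BHQ-2-YbbR 12.5 uM (final); 50 mM Hepes pH 7.6, 10 mM MgCl2, 0.01% NP-40, 0.01% BSA; read 525/598 nm at 0 and 30 min.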
An asterisk follows results filed as active; ? = inconclusive; · = no result shown; [ ] = another dose, or the depositor's remark. In the library only some 8.7% were active in any assay of this set; here they are far more common. The call rests on the fitted dose curve; in most records, active means well fitted curve in the direction sought with a large enough effect; inconclusive means small, poorly fitted or top-dose-only effect, or another doubt; inactive means no such curve, though single readings can be large; an effect the other way counts as inactive or inconclusive. Potency means the concentration at half of the fitted maximal effect.

SMILES	HP1b chromo inh	G9a inh	JMJD2A Tudor	BAZ2B block	12-LOX inh	Sfp inh
Cc1ccc(C)n1C1C(=O)N(Cc2ccc(C(F)(F)F)cc2)c2ccc(F)cc21 (stereo unspecified)	·	·	·	·	25.1µM*	·
Cn1c(SCC(=O)Nc2sccc2C#N)nnc1-c1ccc(Cl)cc1	·	·	·	·	-8.5%	·
CCOC(=O)C1C(c2cc(OC)c(O)c(OC)c2)NC(=S)NC1(O)C(F)(F)F (stereo unspecified)	39.7%	-16.0%[59 µM]	-1.4%	-5.8%	-2.7%	-7.7%
CC1Sc2ccccc2N(Cc2ccc(OC(F)(F)F)cc2)C1=O (stereo unspecified)	·	·	·	·	10.8%	·
CC(C)=CC(=O)NCCSc1ccccc1	·	·	·	·	7.6%	·
O=C(NCc1ccccn1)C(=O)NCc1ccccn1	53.0%	-6.0%	-5.6%	29.0%	3.3%	56.2µM*
O=C(c1ccc(Cn2c(=S)[nH]c3ccc(N4CCOCC4)cc3c2=O)cc1)N1CCN(c2ccc(F)cc2)CC1	12.4%	-36.0%	-15.3%	8.3%	0.0%	5.7%
COc1cc(OC)nc(Oc2ccccc2/C=N/O)n1	11.8%	·	44.7µM*	·	0.0%	·
O=C(O)CC(c1cccc(Cl)c1)n1cccc1 (stereo unspecified)	0.7%	-17.4%	89.1µM*	-4.7%	0.0%	-10.4%
CC1Sc2ccc(C(=O)NNC(=O)CSc3cccc4cccnc34)cc2NC1=O (stereo unspecified)	·	·	·	·	7.94µM*	·
COc1cccc(-c2cccc(CN3CCCC(C)(NC(C)=O)C3)c2)c1 (stereo unspecified)	·	·	·	·	-49.6%[176 µM]	·
CCC(C)NCCOCCOc1ccc(F)cc1 (stereo unspecified)	?	?	3.16µM*	?	?	-9.1%
Cc1ccc(OCCOCCN(C)C)c(Cl)c1	?	8.91µM*	39.8µM*	79.4µM*	-17.7%	-8.7%
Cc1ccc(C(=O)N2CCc3nc(C(C)C)nc(-c4ccc(O)cc4)c3CC2)cc1	·	·	·	·	-7.8%	·
Cc1[nH]c2ccccc2c1C(=O)COC(=O)CCC(C)C	·	·	·	·	-14.9%	·
CCOc1cccc2sc(N(CCCN(C)C)C(=O)c3ccc(S(=O)(=O)N(C)Cc4ccccc4)cc3)nc12	3.6%	?	-19.4%	-21.4%	?	56.2µM*
CCCc1nc(NCc2ccncc2)c(C#N)c2c1CCCC2	·	·	·	·	68.7%	·
Cc1cc(C(=O)COC(=O)c2ccc3c(c2)OCO3)c(C)n1CC1CCCO1 (stereo unspecified)	43.9%	50.1µM*	-2.6%	?	-15.0%	-1.8%
O=C(Cc1ccccc1)Nc1nnc(-c2ccco2)o1	19.7%	10.4%	44.7µM*	28.2µM*	16.6%	-5.6%
O=S(=O)(Nc1ccc(-c2ccc(N3CCOCC3)nn2)cc1)c1ccc(C(F)(F)F)cc1	·	·	·	·	-24.3%	·
Cc1nnc(SCC(=O)NNC(=O)c2ccccc2)n1-c1ccccc1	28.3%	-43.6%[59 µM]	50.1µM*	8.1%	24.2%	-24.5%
O=C(CCc1ncc(-c2ccccc2)o1)NCc1ccco1	·	·	·	·	-2.6%	·
CCOC(=O)N1CCC(NC(=S)Nc2ccc3nc(N4CCN(CC)CC4)cc(C)c3c2)CC1	16.4%	25.1µM*	-17.6%[11.4 µM]	?	-3.2%	10.4%
O=C(CN1CCc2ccccc2C1)Nc1cccc(S(=O)(=O)N2CCCC2)c1	?	3.98µM*	?	·	-15.5%	?
CC(C)CC(C(=O)Nc1oc(-c2ccco2)c(-c2ccco2)c1C#N)N1C(=O)c2ccccc2C1=O (stereo unspecified)	-24.9%	22.4µM*	?	31.6µM*	?	39.8µM*
SMILES	HP1b chromo inh	G9a inh	JMJD2A Tudor	BAZ2B block	12-LOX inh	Sfp inh
O=C(CSc1n[nH]c(-c2ccccn2)n1)Nc1ccccc1F	28.8%	29.1%	2.51µM*	4.47µM*	0.7%	?
O=C(OCC(=O)C12CC3CC(CC(C3)C1)C2)c1ccc([N+](=O)[O-])cc1Cl	·	·	·	·	6.1%	·
COc1cc(/C=C/[N+](=O)[O-])ccc1OCc1cccc(C(=O)O)c1	7.4%	14.1µM*	-30.8%	28.2µM*	·	14.1µM*
CNS(=O)(=O)c1ccc(C(=O)N2CCCC2c2ccc3c(c2)OCCCO3)cc1 (stereo unspecified)	·	·	·	·	12.4%	·
CC(C)C[C@@H](CNCC(=O)[C@H](CC(C)C)NC(=O)c1[nH]cnc1C(=O)N[C@@H](C)CN)NC(=O)c1nc[nH]c1C(=O)N[C@@H](CC(C)C)C(=O)O	40.9%	·	56.2µM*	·	27.9%	·
CC[C@]12c3[nH]c4ccc(OC)cc4c3CCN1C(=O)C(CC(=O)NCC13CC4CC(CC(C4)C1)C3)C[C@@H]2C(=O)N1CCN(C(=O)C2CC2)CC1 (stereo partly specified)	50.0%	·	-23.7%	·	0.0%	·
Cc1ccc(NS(=O)(=O)c2cc(C(=O)N3CCN(CCO)CC3)ccc2C)cc1	-26.9%	2µM*	79.4µM*	50.1µM*	-14.8%	·
CCOc1ccccc1/C=N/n1c(C)nc2ccccc2c1=O	17.2%	-10.9%[2.33 µM]	-8.3%	1.9%	5.5%	6.7%
O=C(NCC1CCOCC1)Nc1cc(F)cc(F)c1	·	·	·	·	19.3%	·
Cc1cc(=O)oc(C)c1C(=O)N1CCN(C(c2ccccc2)c2ccccc2)CC1	48.0%	50.1µM*	-13.2%	-32.9%	23.9%	9.5%
Fc1ccc(N/N=C/c2ccccc2Cl)c(F)c1	·	·	·	·	3.16µM*	·
C=C(C)CNC(=S)Nc1sc2c(c1C(=O)OCC)CC(C)(C)OC2	-35.6%	14.1µM*	?	8.9%	?	39.8µM*
Cc1cc2oc(C(=O)Nc3ccccc3Cl)cc(=O)c2cc1C	·	·	·	·	-20.7%	·
COCCn1c(N)c(C(=S)NC(=O)c2cccs2)c(=O)[nH]c1=O	-6.9%	?	-19.2%	-13.6%	?	25.1µM*
O=C1CC(SC2=NCCS2)C(=O)N1c1ccc(Br)cc1 (stereo unspecified)	53.3%	44.7µM*	6.4%[57.1 µM]	-3.2%	?	17.7%
CN1CC(=O)N(CC(=O)Nc2ccc(Cl)c(C(F)(F)F)c2)c2ccccc2C1=O	30.6%	7.2%[59 µM]	-18.7%	3.9%	-4.7%	·
COCCCNC(=O)C(=O)NCCCOC(C)C	35.1%	4.6%[59 µM]	5.62µM*	-2.3%	38.7%	21.1%
CCCCN(C(=O)c1cc(Cl)nc2ccccc12)c1c(N)n(Cc2ccccc2)c(=O)[nH]c1=O	18.1%	50.1µM*	-12.3%	-5.5%	?	·
C#CCOCCOCCOCCNc1nc(N2CCN(C(=O)[C@H](Cc3ccc(O)cc3)n3cc([C@@H](N)CC(C)C)nn3)CC2)nc(N2CCN(C(=O)[C@H](Cc3cc4ccccc4[nH]3)n3cc([C@@H](N)CC(C)C)nn3)CC2)n1	-9.6%	4.8%[12.7 µM]	10µM*	25.1µM*	?	-19.0%
CCOc1ccc(C(N)=S)cc1	·	·	·	·	14.1µM*	·
COc1ccccc1-c1cnc(Nc2ccc3c(c2)OCCO3)c2c1CCO2	·	·	·	·	1.7%[176 µM]	·
COc1ccc(OC)c(CN2CCN(C(=O)c3ccc(F)cc3)CC2)c1	?	31.6µM*	25.1µM*	?	?	-8.9%
